TRPV1 ag: agonists of human vanilloid receptor 1 (TRPV1). Q8NER1. TRPV1-expressing cells, Fluo-8 calcium influx, agonist mode. activation, % at 8.33 µM. 320,000 tested, 0.19% active; in the data active means activation above about 80%; inconclusive means between about 30% and that limit
Target sequence (Q8NER1 whole entry, looked up): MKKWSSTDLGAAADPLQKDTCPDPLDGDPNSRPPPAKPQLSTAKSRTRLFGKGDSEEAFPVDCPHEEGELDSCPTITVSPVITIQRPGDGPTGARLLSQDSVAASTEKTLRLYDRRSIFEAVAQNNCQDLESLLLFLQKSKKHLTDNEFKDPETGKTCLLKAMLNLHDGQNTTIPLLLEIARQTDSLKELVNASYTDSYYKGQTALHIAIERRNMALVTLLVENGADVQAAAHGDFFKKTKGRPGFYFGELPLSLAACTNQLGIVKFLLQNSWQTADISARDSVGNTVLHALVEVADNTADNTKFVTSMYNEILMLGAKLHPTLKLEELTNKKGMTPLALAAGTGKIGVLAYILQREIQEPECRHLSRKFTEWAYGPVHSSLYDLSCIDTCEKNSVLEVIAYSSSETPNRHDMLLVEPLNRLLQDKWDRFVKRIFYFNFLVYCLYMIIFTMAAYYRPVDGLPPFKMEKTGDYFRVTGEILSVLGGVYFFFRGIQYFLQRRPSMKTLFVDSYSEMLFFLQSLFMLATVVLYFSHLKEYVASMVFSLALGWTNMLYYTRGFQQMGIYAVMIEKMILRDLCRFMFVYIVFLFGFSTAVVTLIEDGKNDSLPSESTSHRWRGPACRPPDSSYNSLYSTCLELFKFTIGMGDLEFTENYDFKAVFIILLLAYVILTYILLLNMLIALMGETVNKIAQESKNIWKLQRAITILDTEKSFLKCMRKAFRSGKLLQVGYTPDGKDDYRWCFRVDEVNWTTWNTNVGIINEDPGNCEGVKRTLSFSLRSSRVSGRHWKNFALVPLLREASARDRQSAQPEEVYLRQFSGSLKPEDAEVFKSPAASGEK
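TRPV1-expressing cells were cultured overnight at 35.5C and loaded with Fluo-8 calcium dye for 40 to 90 min at room temperature. After a 10 s baseline, compound was added and calcium influx was read kinetically for 3 min (ex 480/em 520 nm).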
uPA surface inh: cell surface uPA generation inhibition; cell surface uPA generation assay, qHTS; Potency, µM (doses to about 38.3 µM), actives largely listed as inhibitors; AID 540303; 330,000 tested, 0.31% active; active means well fitted inhibition curve with a large enough effect; inconclusive means small, poorly fitted or top-dose-only effect; inactive means no such curve, though single readings can be large or run the other way; tested in mouse RAW 264.7 cells; further: nearly all actives have a fitted effect of over 55% in size
RORg inh: ROR gamma (mouse) transcription inhibition. 310,000 tested, 5.4% active. AID 2551. Drosophila S2 Gal4-RORgamma UAS-luciferase reporter, 20 h. Potency, µM (highest dose often 53.6 µM), actives largely listed as inhibitors; further: nearly all actives have a fitted effect of over 60% in size
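Stably transfected Drosophila Schneider cells are the test system, with ROR gamma fused to Gal4 and luciferase under UAS control; luminescence is read after 20 hr of 700 uM copper sulfate induction at ambient temperature.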
TRPV1 PAM: potentiators of human vanilloid receptor 1 (TRPV1); potentiation, % at 8.33 µM; Q8NER1; 320,000 tested, 0.02% active; TRPV1-expressing cells, Fluo-8 calcium influx, capsaicin EC20 potentiation; in the data active means potentiation above about 80%; inconclusive means between about 30% and that limit
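TRPV1-expressing cells were cultured overnight at 35.5C and loaded with Fluo-8 calcium dye for 40 to 90 min at room temperature. After a 10 s baseline, compound was added and calcium influx was read kinetically for 3 min (ex 480/em 520 nm).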
Gal4-VP16 FLuc: Gal4-VP16 reporter inhibition counter-screen. 310,000 tested, 3.5% active. Potency, µM (series often up to 53.6 µM), actives largely listed as inhibitors. Drosophila S2 Gal4-VP16 UAS-luciferase, luminescence, 20 h. AID 2546;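 further: Gal4-VP16 expression switched on by copper sulfate through the metallothionein promoter; nearly all actives have a fitted effect of over 50% in size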
Of the large screens only hits and unclear results are named; the others gave an inactive call; ! = a repeat was not active. The list is not random: actives were taken first. Their share in the collection is about 5.8%. Unless noted, the call rests on the fitted dose curve; in most records, active means well fitted curve in the direction sought with a large enough effect; inconclusive means small, poorly fitted or top-dose-only effect, or another doubt; inactive means no such curve, though single readings can be large; an effect the other way counts as inactive or inconclusive.

O=C(Nc1cccnc1Cl)c1cc(-c2ccc(Br)cc2)on1	none
COc1cccc([C@@H]2Oc3ccc(Br)cc3C[C@H]2OC(=O)NCCc2ccc(OC)c(OC)c2)c1	RORg inh inconclusive (no result: TRPV1 ag, uPA surface inh, TRPV1 PAM)
CC(=O)NCCn1c(SCC(=O)NCCC2=CCCCC2)nc2ccccc2c1=O	none
CCNc1nc(ON=C(C)C)nc(N(C)C)n1	RORg inh 14µM
CCC(C)N(CCNC(=O)c1ccc2c(c1)NC(=O)c1ccccc1S2)C1CCCCC1 (stereo unspecified)	none
C=CCn1c2ccccc2c2nnc(SC(CC)C(=O)Nc3sc4c(c3C#N)CCCC4)nc21 (stereo unspecified)	none
CC1CCN(CCn2c(=S)[nH]c3ccccc3c2=O)CC1	RORg inh inconclusive
N#CCCn1cc(/C=N/O)c(-c2ccc(-c3ccccc3)cc2)n1	TRPV1 PAM inconclusive
Cc1cccc(NCc2ccc(O)c3ncccc23)c1C	RORg inh 7.9µM, Gal4-VP16 FLuc inconclusive
C=C(C(=O)O)[C@@H]1CC[C@@]2(C)CCC[C@](C)(O)[C@@H]2C1	none (no result: TRPV1 ag, uPA surface inh, TRPV1 PAM)
CC(C)c1ccc2oc3nc(N)c(C(=O)O)cc3c(=O)c2c1	RORg inh 7.9µM, Gal4-VP16 FLuc 4µM! (no result: uPA surface inh)
O=C(CCN1C(=O)/C(=C/c2ccccc2Cl)SC1=S)Nc1ccccc1C(=O)O	none
CC(C)OC(=O)c1sc2nc(-c3ccccc3)ccc2c1N	RORg inh 7.08µM, Gal4-VP16 FLuc inconclusive (no result: uPA surface inh)
COc1ccc(NC(=O)C2CCCN(c3nn4c(=O)cc(C)nc4s3)C2)c(OC)c1 (stereo unspecified)	none
CN(Cc1ccccc1)C(=O)c1[nH]cnc1C(=O)NC1CCN(C(=O)OC(C)(C)C)CC1	none (no result: TRPV1 ag, RORg inh, TRPV1 PAM, Gal4-VP16 FLuc)
CCSc1cnn(-c2ccccc2)c(=O)c1SCC	RORg inh inconclusive
C=CCNC(=S)N/N=C(\C)c1ccccn1	RORg inh 0.028µM, Gal4-VP16 FLuc 0.11µM
CN1CCCC1CCNc1ccc2oc3ccccc3c(=O)c2c1 (stereo unspecified)	uPA surface inh inconclusive, RORg inh 8.9µM, Gal4-VP16 FLuc inconclusive
Cc1ccc(/C(N)=N/OC(=O)c2cccs2)cc1	RORg inh inconclusive, Gal4-VP16 FLuc inconclusive
CCOc1ccc(S(=O)(=O)N2CCCCC2)cc1NC(=O)CC1OC(=O)c2ccccc21 (stereo unspecified)	none (no result: RORg inh, Gal4-VP16 FLuc)
Nn1cnnc1N/N=C/c1cc(Br)cc(Br)c1O	RORg inh 10µM, Gal4-VP16 FLuc 12.6µM
O=C(CSC(=S)N1CCCC1)N1CCN(S(=O)(=O)c2cccc([N+](=O)[O-])c2)CC1	none
O=C(C1CCCO1)N1CCN(C(=S)Nc2ccc(Cl)c(Cl)c2)CC1 (stereo unspecified)	none
CCn1c(=O)c(C(=O)Nc2ncccc2C)c(O)c2ccccc21	none
O=C(CNC(=O)c1ccco1)N/N=C/c1cc(Br)ccc1O	RORg inh 8.9µM, Gal4-VP16 FLuc 11µM
CC(OC(=O)c1ccccc1O)C(=O)Nc1cccc(Cl)c1 (stereo unspecified)	none
CCc1ccc(NC(=O)c2ccc3ncsc3c2)cc1	TRPV1 ag 85.7 (no result: uPA surface inh)
CCNC(=S)N/N=C/c1c(C)nn(-c2cccc(Cl)c2)c1Cl	RORg inh 1.4µM, Gal4-VP16 FLuc 3.5µM
CC(NCc1ccc(-c2ccccc2)cc1)C(O)c1ccccc1 (stereo unspecified)	RORg inh inconclusive, Gal4-VP16 FLuc 2.8µM
Cc1ccsc1CN(C)CC(=O)NCC(=O)Nc1ccc(F)c(F)c1F	none (no result: TRPV1 ag, RORg inh, TRPV1 PAM, Gal4-VP16 FLuc)
C/C(CC(=O)Nc1ccc(N(C)C)cc1)=N\NC(=O)c1ccc(Cl)cc1Cl	RORg inh 11µM
Cc1ccccc1N(CC(=O)NC1CCCCC1)C(=O)CCC(=O)Nc1nccs1	none
CCc1ccc(OCc2n[nH]c(=S)n2Cc2ccccc2)cc1	none
Cc1cc2nc(-c3ccc(SCc4ccccn4)nc3)[nH]c2cc1C	TRPV1 ag inconclusive
CCOc1cc(C(=S)N2CCOCC2)ccc1OS(=O)(=O)c1ccc(C)cc1	none
Cc1cc(C)c(S(=O)(=O)NCc2ccccn2)cc1C	RORg inh inconclusive
COC(=O)c1ccccc1S(=O)(=O)N1CCC(C(=O)OC(C)C(=O)NC(N)=O)CC1 (stereo unspecified)	none
Cc1[nH]n(-c2ccccc2)c(=O)c1C(=O)c1ccccc1	RORg inh inconclusive
CCCn1nnnc1NC(=O)COc1ccc(Br)cc1	RORg inh 2.5µM, Gal4-VP16 FLuc 7.1µM
Cc1cccc(-n2c(-c3csc(C)c3C)n[nH]c2=S)c1	RORg inh 2.5µM, Gal4-VP16 FLuc 11µM
CCCCC(=O)NC(=S)Nc1nnn(CCC)n1	RORg inh 0.11µM, Gal4-VP16 FLuc 0.56µM
CCSCc1nnc(SCC(=O)Nc2nccs2)n1CC	none
COc1ccc(CCNc2ncnc3c2oc2ccccc23)cc1OC	RORg inh inconclusive, Gal4-VP16 FLuc 1µM
CCCCC(=O)Nc1nnnn1CCC	RORg inh 14µM, Gal4-VP16 FLuc inconclusive
COc1cccc(NC(=O)CSC(N)=O)c1	Gal4-VP16 FLuc inconclusive
CCCCC/C=C\C/C=C\CCCCCCCCCC(=O)NC(C)C(=O)O (stereo unspecified)	none (no result: TRPV1 ag, uPA surface inh, TRPV1 PAM)
COc1ccc(C(NC(=O)C(C)C)c2c(O)ccc3ccccc23)cc1 (stereo unspecified)	uPA surface inh inconclusive
CCOC(=O)Cc1c(C)nc2c(-c3ccc(Cl)cc3)c[nH]n2c1=O	RORg inh 5.6µM, Gal4-VP16 FLuc 16µM
CC(C)C1=NN(C(=O)c2ccccc2)C(O)(C(C)(C)C)C1 (stereo unspecified)	RORg inh 4.47µM, Gal4-VP16 FLuc inconclusive
COC(=O)Cn1c(CCS(=O)(=O)c2ccc(Cl)cc2)nc2ccccc21	RORg inh 3.5µM
CCCn1nnc(NC(=O)c2ccc3ccccc3c2)n1	none
Cc1ccc2nc(N/N=C/c3ccccc3F)nc(-c3ccccc3)c2c1	TRPV1 ag inconclusive, RORg inh inconclusive, Gal4-VP16 FLuc 11µM
Cc1scc(-c2n[nH]c(=S)n2C(C)c2ccccc2)c1C (stereo unspecified)	RORg inh 4µM, Gal4-VP16 FLuc 7.1µM
Cc1ccc(-n2c(=O)c3ccccc3n(CC(=O)NCc3ccco3)c2=O)cc1	none
COc1ccc(C)cc1S(=O)(=O)NCCC1=CCCCC1	Gal4-VP16 FLuc 11.2µM (no result: uPA surface inh)
NCCCC(N)CC(=O)NCC1NC(=O)C(CO)NC(=O)C(N)CNC(=O)C(C2CCN=C(N)N2)NC(=O)/C(=C/NC(N)=O)NC1=O (stereo unspecified)	none (no result: TRPV1 ag, uPA surface inh, TRPV1 PAM)
COc1ccc(-c2c(C)nn3c(NC4CCCC4)cc(C)nc23)cc1OC	none
O=C(CCC1CCCCC1)Nc1nccs1	RORg inh 18µM
CCCCCc1ccc(C)cc1O	Gal4-VP16 FLuc inconclusive (no result: TRPV1 ag, uPA surface inh, TRPV1 PAM)
CN(C)c1ccc(-c2cc(NCc3cccnc3)ncn2)cc1	none (no result: TRPV1 ag, uPA surface inh, TRPV1 PAM)
